Pf growth 96h = Primary qHTS for delayed death inhibitors of the malarial parasite plastid, 96 hour incubation | P. falciparum luciferase reporter growth, 96 h | Potency, µM (highest dose often 28.7 µM), actives largely listed as inhibitors | actives 6.9% (n = 320,000)
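Plates of compound plus infected erythrocytes (2% hematocrit, 0.05% parasitemia final) incubate 96 hours, 37 C, 5% CO2. Detection reagent added; reduced luminescence from the parasites' luciferase reporter flags inhibition.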
Pf growth 48h = Primary qHTS for delayed death inhibitors of the malarial parasite plastid, 48 hour incubation; AID 504832, 2011; Potency, µM (series often up to 28.7 µM), usual class: inhibitors; P. falciparum luciferase growth in erythrocytes, 48 h; actives 5.9% (n = 310,000)
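Parasite viability was followed by luminescence of a genomically integrated firefly luciferase. Cultures held 0.1% parasitemia at 2% hematocrit (final), incubated under 5% CO2 at 37 C.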
Sm TGR inh = qHTS Assay for the Inhibitors of Schistosoma Mansoni Peroxiredoxins. actives 3% (n = 360,000). Potency, µM (titrated, usually from 114 µM), actives largely listed as inhibitors. Schistosoma mansoni thioredoxin glutathione reductase (TGR), Q962Y6. purified TGR, DTNB reduction, TNB absorbance 405 nm; also: nearly all actives have a fitted effect of over 60% in size
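First, TGR (20 nM dispensed) and NADPH were mixed with compound. Second, a 15 min room-temperature incubation followed. Third, further NADPH and then DTNB were added to start the reaction. Finally, TNB absorbance was monitored kinetically.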
AmpC no deterg = qHTS Inhibitors of AmpC Beta-Lactamase (assay without detergent) | AID 485341, 2010 | Potency, µM (highest dose often 57.1 µM), actives largely listed as inhibitors | actives 0.52% (n = 330,000) | AmpC nitrocefin hydrolysis, absorbance 480 nm, 0.0001% Triton; also: nearly all actives have a fitted effect of over 20% in size
Target sequence (P00811 whole entry, looked up): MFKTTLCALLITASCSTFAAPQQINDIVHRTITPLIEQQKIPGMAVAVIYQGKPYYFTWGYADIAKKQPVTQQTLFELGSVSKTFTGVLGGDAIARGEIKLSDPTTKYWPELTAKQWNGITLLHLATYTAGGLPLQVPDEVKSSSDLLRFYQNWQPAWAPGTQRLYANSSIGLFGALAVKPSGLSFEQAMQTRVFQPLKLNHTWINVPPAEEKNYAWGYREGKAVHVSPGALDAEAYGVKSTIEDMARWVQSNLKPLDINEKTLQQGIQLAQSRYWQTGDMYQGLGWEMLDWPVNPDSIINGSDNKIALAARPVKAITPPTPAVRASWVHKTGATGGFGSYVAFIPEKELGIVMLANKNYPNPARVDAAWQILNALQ
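20 mM phosphate pH 7.0 + 0.01% (detergent screen) or 0.0001% Triton X-100; 5.3 nM AmpC reagent; cpd preinc 15 min RT; nitrocefin (800 uM stock) to start; A480 q20 s × 4 min; Activity was normalised to no-enzyme and no-compound control wells.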
AmpC detergent = qHTS Inhibitors of AmpC Beta-Lactamase (assay with detergent); P00811; AmpC hydrolysis of nitrocefin, absorbance 480 nm, 0.01% Triton; Potency, µM (top dose mostly 114 µM), usual class: inhibitors; actives 0.041% (n = 370,000); also: nearly all actives have a fitted effect of over 25% in size
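20 mM phosphate pH 7.0 + 0.01% (detergent screen) or 0.0001% Triton X-100; 5.3 nM AmpC reagent; cpd preinc 15 min RT; nitrocefin (800 uM stock) to start; A480 q20 s × 4 min; Activity was normalised to no-enzyme and no-compound control wells.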
SARS PLP yeast = qHTS of Yeast-based Assay for SARS-CoV PLP; S. cerevisiae expressing SARS-CoV PLpro, growth rescue; Potency, µM (series often up to 32.9 µM), most hits filed as activators; actives 0.19% (n = 330,000); calls by dose curve; also: nearly all actives have a fitted effect of over 55% in size
Of the large screens only hits and unclear results are named; the others gave an inactive call. Only some compounds are listed: those with a hit (about 12% of all), similar ones and a draw of the others. Unless noted, calls follow the shape of the dose curve; as a rule, active = well fitted curve in the direction sought with a large enough effect; inconclusive = small, poorly fitted or top-dose-only effect, or another doubt; inactive = no such curve, though single readings can be large; an effect the other way counts as inactive or inconclusive.

COc1ccc(NC(=O)CC2S/C(=N\c3nccs3)N(C)C2=O)cc1 (centres undefined)	none
CCCn1c(SCC(=O)N2c3ccccc3CC2C)nnc1-c1ccco1 (centres undefined)	Pf growth 96h inconclusive, Pf growth 48h 11.7µM
CCOc1ccc(CCNC(=O)Cn2nc(-c3ccc(C)cc3)ccc2=O)cc1OCC	none (no result: Pf growth 96h, Pf growth 48h, AmpC no deterg, SARS PLP yeast)
Cc1cc(N2CCN(C)CC2)nc2ccc(NC(=S)N3CCCCC3)cc12	Pf growth 96h 9.3µM, Pf growth 48h 3.3µM
COc1cccc(N2CCN(C(=O)c3c4c(nc5ccccc35)C(=O)N(C3CCCCC3)C4)CC2)c1	none (no result: Pf growth 96h, Pf growth 48h, AmpC no deterg, SARS PLP yeast)
COc1cc(C(C)=O)ccc1OCC(=O)Nc1ccccc1N1CCCC1	Pf growth 96h 10µM
O=C(c1cccc(Br)c1)N1CCN(c2ccc(N3CCOCC3)nn2)CC1	Pf growth 96h inconclusive
CCc1ccccc1NCc1nnc2n1CCCCC2	none (no result: Pf growth 96h, Pf growth 48h, AmpC no deterg, SARS PLP yeast)
CCN(CC)CCN(Cc1cc2cc3c(cc2[nH]c1=O)OCO3)C(=S)NCC(C)C	Pf growth 96h 3.7µM, Pf growth 48h inconclusive
CNC(=S)N(Cc1ccco1)Cc1cc2cc3c(cc2[nH]c1=O)OCCO3	Sm TGR inh 14µM
CCCCn1c(C)cc2c(c1=O)[C@H]1O[C@](CCCCN3C(=O)c4ccccc4C3=O)(Cc3ccccc31)O2	Pf growth 96h inconclusive, Pf growth 48h inconclusive
COc1cccc(NC(=O)C(=O)NCC(c2ccc3c(c2)OCO3)N2CCOCC2)c1 (centres undefined)	none (no result: Pf growth 96h, Pf growth 48h, AmpC no deterg, SARS PLP yeast)
CN(Cc1ccco1)S(=O)(=O)c1ccc2c(c1)CCN2C(=O)CCC(=O)O	Pf growth 96h 13µM
Fc1ccccc1-n1ncc2c1ncn1nc(-c3ccccc3Cl)nc21	none (no result: Pf growth 96h, Pf growth 48h, AmpC no deterg, SARS PLP yeast)
COCCC(=O)N1CCC(Oc2ccc(C(=O)N3CCC[C@H]3CO)cc2)CC1	Pf growth 96h inconclusive
CC(=O)Nc1c(O)n(C)c2ccccc12	Pf growth 96h inconclusive
COc1ccc(-c2c(C)nn3c(N4CCN(c5ccccc5)CC4)cc(C)nc23)cc1OC	AmpC detergent inconclusive (no result: Pf growth 96h, Pf growth 48h, AmpC no deterg, SARS PLP yeast)
CCCCCCCCCCCCOCCOCCOCCOCCOCCOCCOCCOCCOCCO	Pf growth 96h 10.7µM, Pf growth 48h inconclusive (no result: Sm TGR inh, AmpC no deterg, AmpC detergent, SARS PLP yeast)
COc1cc(C(C(=O)NC2CCCCC2)N(C(=O)c2snc(C(N)=O)c2N)c2ccc(C)cc2)ccc1O (centres undefined)	Pf growth 48h 7.38µM
O=C(NC(=S)NNC(=O)c1ccco1)c1ccc(Br)cc1	Pf growth 96h inconclusive, Sm TGR inh 40µM
COc1ccc(CNC(=O)Cn2nc(C)c3nn(-c4ccc(Cl)cc4)c(C)c3c2=O)cc1	none (no result: Pf growth 96h, Pf growth 48h, AmpC no deterg, SARS PLP yeast)
O=C(c1ccco1)N1CCN(C2CC(=O)N(c3ccccc3)C2=O)CC1 (centres undefined)	Sm TGR inh 50µM (no result: Pf growth 48h)
Cc1cc(OCCOCCN2CCCC2)ccc1C(C)C	Pf growth 96h 10µM, Pf growth 48h inconclusive, AmpC detergent inconclusive
C#CC[N+](C)(C)CCCCCCCCC	Pf growth 96h inconclusive, Pf growth 48h 3.7µM, AmpC detergent inconclusive
CCc1nc(CN(C)C(=O)C2CCC(=O)N(Cc3cccc(F)c3)C2)no1 (centres undefined)	AmpC detergent inconclusive
CC[n+]1c(/C=C/C=C/c2ccc(N(C)C)cc2)sc2ccccc21	Sm TGR inh inconclusive
CSc1nnc(-c2cc3ccccc3cc2O)n1C	Pf growth 48h 2.1µM, SARS PLP yeast inconclusive (no result: Pf growth 96h)
Cc1ccc2cc3cc(C(=O)NCCCN4CCc5ccccc5C4)oc3nc2c1	Pf growth 48h 8.28µM (no result: Pf growth 96h)
COC(=O)c1ccccc1NC(=O)CN1CCN(C(=O)c2ccco2)CC1	Pf growth 48h inconclusive, AmpC detergent inconclusive (no result: Pf growth 96h)
CO[C@H]1C=CO[C@@]2(C)Oc3c(C)c(O)c4c(O)c(c5c(nc6cc(C)ccn65)c4c3C2=O)NC(=O)C(C)=CC=C[C@H](C)[C@H](O)[C@@H](C)[C@@H](O)[C@@H](C)[C@H](OC(C)=O)[C@@H]1C	none (no result: Pf growth 96h, Pf growth 48h)
Cn1c(=O)[nH]c(=O)c2c1nc(CN1CCN(c3ccc(F)cc3)CC1)n2CCc1ccccc1	Pf growth 96h 10µM, Pf growth 48h inconclusive
CS(=O)(=O)Nc1ccc(C2=NN(C(=O)C3CCCCC3)C(c3cccs3)C2)cc1 (centres undefined)	Pf growth 96h inconclusive, Pf growth 48h inconclusive, AmpC no deterg 7.08µM
CN(C)/C=C/C(=O)c1ccc(OCCN(C)c2ccccn2)cc1	none
COc1cc2oc(=O)c(CC(=O)NCCc3ccccc3F)c(C)c2cc1OC	none (no result: Pf growth 96h, Pf growth 48h, AmpC no deterg, SARS PLP yeast)
CCOc1ccc(Nc2cc(C)nc3nncn23)cc1	none (no result: Pf growth 96h, Pf growth 48h, AmpC no deterg, SARS PLP yeast)
Cc1ccc(OCc2nnc(NC(=O)c3ccco3)s2)c(C)c1	Pf growth 96h 1.85µM, AmpC detergent inconclusive
CC(C)OC(=O)c1cc(-c2ccc(C=O)o2)ccc1Cl	Pf growth 96h 15µM, Sm TGR inh inconclusive
COc1ccccc1/C=C/C(=O)NCC(=O)n1nc(C)cc1C	none
O=C(Nc1ccc(N2CCCCC2)cc1)C1CCCN1S(=O)(=O)c1ccc(F)cc1 (centres undefined)	AmpC detergent inconclusive
C/C(=N\Nc1ccc(S(=O)(=O)Nc2ccc(Cl)cc2)cc1[N+](=O)[O-])c1ccc(N2CCOCC2)cc1	Pf growth 96h 4.15µM, Pf growth 48h inconclusive
CCOc1ccc(N(C)S(=O)(=O)c2ccc(C)c(C(=O)OCC(=O)c3c[nH]c4ccccc34)c2)cc1	Pf growth 96h inconclusive, Pf growth 48h 13.1µM (no result: Sm TGR inh)
COc1ccccc1/C=C/C(=C1/C(=O)N(c2ccccc2)N=C1C)c1ccc(C)cc1	Pf growth 96h 11.7µM
O=c1oc2ccccc2nc1/C=C(\O)c1ccc(Br)cc1	Pf growth 96h inconclusive, Pf growth 48h 1.9µM, Sm TGR inh inconclusive
CCCCC[C@]12Cc3ccccc3C(O1)c1c(cc(C)oc1=O)O2	Pf growth 96h 0.67µM, AmpC detergent inconclusive
COc1ccc(NCc2ccsc2)cc1	Pf growth 48h inconclusive
COc1cc(C(CCN2CCCC(C)C2)c2c(OC)cc(OC)c3c(-c4ccccc4)cc(=O)oc23)cc(OC)c1OC (centres undefined)	Pf growth 96h 2.94µM, Pf growth 48h 7.38µM
O=[N+]([O-])c1ccc(NS(=O)(=O)c2cccc3cccnc23)cc1	Pf growth 96h 11.7µM
CCCCNC(=O)Nc1cc(C)on1	none (no result: Pf growth 48h)
CCC(C)NC(=O)CN1C(=O)c2cccc3cccc1c23 (centres undefined)	Pf growth 96h inconclusive
Cc1cc(=O)[nH]c(SCC(=O)N2CCN(C(c3ccccc3)c3ccccc3)CC2)n1	Pf growth 48h 13µM

Screening results from PubChem BioAssay.
